# Data published in article PMC5540273 (PLoS ONE, 2017).
# Tests used:
# Conditions in all cases: concentration: 1 μM, replicates: in singlicate; n = 1
# [1] = system: BMX
# [2] = system: BRAF
# [3] = system: T1, BRK
# T1 construct: gene PTK6
# [4] = system: BRSK1
# [5] = system: BRSK2
# [6] = system: BTK
# [7] = system: BUB1
# [8] = system: CAMK1B
# [9] = system: CAMK1D
# [10] = system: CAMK1G
# 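Also: KINOMEscan kinase panel screen.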
SMILES,%Inh [1],%Inh [2],%Inh [3],%Inh [4],%Inh [5],%Inh [6],%Inh [7],%Inh [8],%Inh [9],%Inh [10]
Cc1ccc(-c2ccc3occ(-c4ccc(S(C)=O)cc4)c3c2)nn1 (centres unmarked),0%,0%,0%,0%,0%,0%,5%,14%,15%,7%
O=C(Nc1n[nH]c2nc(-c3ccccc3O)ccc12)C1CC1 [SB-711880],0%,0%,0%,38%,19%,0%,2%,9%,4%,0%
CN(C)c1ncnc2nc[nH]c12 [SKF-31736],0%,9%,0%,0%,0%,0%,40%,0%,0%,8%
Cc1ccc(O)cc1Nc1ccnc2ccc(C(C)(C)C)cc12 [GW856805],19%,63%,91.4%,5%,20%,0%,30%,29%,28%,0%
CCOc1nccc(-c2c(-c3ccc(F)cc3)ncn2C2CCNCC2)n1 [SB-249175],12%,5%,0%,0%,11%,34%,27%,31%,0%,1%
CC(=O)Nc1cn2nc(Oc3cccc(NC(=O)c4cccc(C(F)(F)F)c4)c3)ccc2n1,25%,99.7%,92.1%,0%,0%,4%,0%,0%,24%,0%
O=C(Nc1c(F)cccc1F)c1cc(C(=O)c2ccccc2F)c[nH]1 [GSK1326180],18%,0%,11%,0%,0%,0%,31%,33%,13%,6%
CCNc1nccc(-c2c(-c3ccc(F)cc3)ncn2C2CCN(C)CC2)n1,6%,0%,0%,0%,0%,0%,63%,0%,17%,5%
COc1cccc(C2=C(Nc3cccc(O)c3)C(=O)NC2=O)c1 [SB-390771],4%,0%,33%,7%,7%,0%,42%,29%,13%,0%
Fc1cc(Cl)ccc1Nc1ccnc2cc(-c3ccc(CN4CCOCC4)o3)ccc12 [GW560109],35%,39%,86%,13%,0%,46%,25%,24%,0%,0%
Nc1ncc(-c2ccc3nccc(-c4ccncc4)c3c2)cc1S(=O)(=O)N1CCCCC1 [GSK1693850],22%,8%,18%,0%,0%,0%,13%,6%,25%,2%
Cc1cc(-c2c(-c3ccc(F)cc3)ncn2CCCN2CCOCC2)nc(N)n1 [SB-222517],5%,0%,0%,0%,17%,0%,0%,0%,12%,44%
Cl.N#CCc1ccc(Nc2nccc(Nc3ccc(Oc4ccccc4)cc3)n2)cc1 [GW639905],34%,0%,60%,0%,0%,0%,0%,31%,0%,0%
COc1ccc(C2=C(Nc3cccc(O)c3)C(=O)NC2=O)cc1 [SB-390766],0%,6%,21%,7%,49%,0%,50%,73%,27%,26%
O=C(Nc1n[nH]c2nc(-c3cccc(O)c3)ccc12)C1CC1 [SB-711805],4%,46%,0%,53%,17%,0%,0%,0%,19%,0%
CN(c1ccc(NC(=O)N2CCN(CCCN3CCOCC3)CC2)cc1)c1ccnc(Nc2ccc(CS(C)(=O)=O)cc2)n1.Cl [GW830899],0%,0%,27%,83%,25%,0%,0%,0%,5%,0%

SMILES,%Inh [1],%Inh [2],%Inh [3],%Inh [4],%Inh [5],%Inh [6],%Inh [7],%Inh [8],%Inh [9],%Inh [10]
Cc1ccc(NC(=O)c2cccc(N3CCCCC3)c2)cc1-c1ccc(C(=O)NCC2CC2)cc1 [GSK1917008],26%,88%,22%,6%,3%,0%,23%,27%,11%,0%
COC(=O)Nc1nc2ccc(Oc3ccc(NC(=O)Nc4cc(C(F)(F)F)ccc4F)cc3)cc2[nH]1.Cl [GW654607],0%,62%,20%,0%,0%,0%,13%,51%,0%,0%
COc1cc(Nc2nccc(N3CCC(NC(=O)Nc4ccc5c(c4)OCO5)C3)n2)cc(OC)c1OC (centres unmarked) [GSK1379766],0%,12%,0%,0%,0%,0%,43%,34%,19%,9%
O=C(O)C(F)(F)F.O=c1[nH]ccc2nc(N[C@@H]3CCNC3)nc(Nc3cc(Cl)cc(Cl)c3)c12 [GSK2188764],27%,0%,5%,19%,8%,0%,99.2%,100%,97.9%,72%
NCCC(NC(=O)c1cc(Br)c(-c2ccnc3[nH]ccc23)s1)c1ccccc1.O=C(O)C(F)(F)F.O=C(O)C(F)(F)F (centres unmarked) [GSK1307810],25%,0%,34%,1%,19%,24%,68%,52%,34%,21%
Cl.Cl.NCC(NC(=O)c1cc(-c2cccnc2)c(-c2ccnc3[nH]ccc23)s1)c1ccccc1 (centres unmarked) [GSK1323434],36%,21%,7%,5%,0%,0%,77%,7%,18%,3%
COc1cc(Nc2ccnc3cc(-c4ccncc4)ccc23)cc(OC)c1OC.Cl [GW494610],37%,60%,19%,0%,9%,90%,42%,2%,0%,9%
Cl.O=C(Nc1ccc(Oc2ccc3[nH]c(NC(=O)c4ccco4)nc3c2)cc1)Nc1cc(C(F)(F)F)ccc1F [GW683134],1%,69%,0%,0%,0%,0%,30%,29%,0%,0%
c1ccc(Oc2ccc(Nc3ccnc4cc(-c5ccc(CN6CCCCC6)o5)ccc34)cc2)nc1 [GW567143],6%,2%,96.5%,6%,0%,0%,18%,0%,19%,0%
Cc1cccc(Nc2nc(N[C@H]3CCCC[C@H]3N)ncc2C(N)=O)c1.Cl [GSK986310],13%,0%,20%,16%,13%,0%,89%,91.4%,61%,23%
Cc1cccc(Nc2nc(NCCN)ncc2C(N)=O)c1 [GSK1292139],0%,3%,0%,10%,0%,0%,66%,98.1%,84%,23%
COc1cc(Nc2nccc(N3CCC(NS(=O)(=O)c4ccc(NC(C)=O)cc4)CC3)n2)cc(OC)c1OC [GSK1379825],32%,14%,40%,0%,1%,0%,48%,35%,15%,5%
Cl.Cl.NC(CNC(=O)c1cc(Br)c(-c2ccnc3[nH]ccc23)s1)c1ccccc1 (centres unmarked) [GSK1322949],5%,0%,0%,50%,40%,0%,77%,34%,63%,27%
CN(c1ccc2c(c1)nc(NCc1ccccc1)n2C)c1ccnc(Nc2ccc(CS(C)(=O)=O)cc2)n1.Cl [GW811603],0%,96.8%,79%,0%,0%,64%,0%,46%,5%,0%
Cc1ccc(NC(=O)c2ccc(Cl)c(Cl)c2)cc1-c1ccc(C(=O)Nc2ccncc2)cc1 [GSK1398460],6%,34%,10%,7%,10%,0%,6%,28%,24%,0%
COc1cccc(CC(=O)N2CCc3cc(-c4cn(C)c5ncnc(N)c45)ccc32)c1 [GSK2608899],0%,6%,53%,8%,0%,0%,0%,43%,19%,20%
